# Test results: PubChem BioAssay AID1671194 (National Center for Advancing Translational Sciences (NCATS), 2021)
# The campaign covered roughly 140,000 compounds. About 240 (0.17%) were called active. Not shown: some 9% with an inconclusive outcome. Shown is part of a subset that was picked to be rich in actives. Values without a mark were called inactive. Calls follow the shape of the dose curve; as a rule, active = well fitted inhibition curve with a large enough effect; inconclusive = small, poorly fitted or top-dose-only effect; inactive = no such curve, though single readings can be large or run the other way.
# Assay: Primary qHTS assay for inhibitors of alpha-synuclein gene (SNCA) expression; also: nearly all actives have a fitted effect of over 45% in size
# Details: HEK-293 SNCA-luciferase knock-in, luminescence, 24 h; series mostly up to 57.2 µM; activity change, negative = inhibition: at the top concentration
# Text: Assay Submitter (PI): Daniel R. Scoles Ph.D.
# Department of Neurology, University of Utah, Salt Lake City, Utah
# Accumulation of alpha-synuclein is a main underlying pathological feature of Parkinson's disease (PD) and alpha-synucleinopathies, for which lowering expression of the alpha-synuclein gene (SNCA) is a potential therapeutic avenue. Using a cell-based luciferase reporter of SNCA expression we performed a quantitative high throughput screen (qHTS) of 155,885 compounds in dose response. The screening assay was generated using genome editing to insert the luciferase gene downstream and in frame of the SNCA gene in HEK-293 cells (1). A viability counterscreen using GF-AFC was used to eliminate cytotoxic and false positive compounds. After in silico analysis (clustering, removal of frequent hitter nuisance chemotypes), inhibitor compounds from the primary screen were selected for follow up and re-tested at 11-doses in the SNCA-luc cells (luciferase and GF-AFC confirmation), and in CMV-luc expressing cell line to flag general transcriptional repressors.
# Described herein are the results of the primary screen for SNCA inhibitors; decrease in luciferase signal (inhibition of the SNCA gene expression) is the desired output for this assay.
# 1. Dansithong, W., Paul, S., Scoles, D. R., Pulst, S. M., and Huynh, D. P. (2015) Generation of SNCA Cell Models Using Zinc Finger Nuclease (ZFN) Technology for Efficient High-Throughput Drug Screening. PLoS ONE 10, e0136930.
# SEQUENCE No. (e.g., 1, 2, 3, etc.); […] (e.g., Cells, Incubation, Reagent, etc.); VALUE; DESCRIPTION
# 1; Cells; 4 uL; Dispense 1500 HEK-293-SNCA-luc cells/well into Greiner 1536-well white / solid bottom tissue culture treated plate. The plate was covered with metal lids with gas-exchange holes.
# 2; Incubate; 24 hours; Incubate at 37C, 5% CO2, 95% RH.
# 3; Compounds; 23 nL; Compounds and controls were transferred via a Kalypsys Pin Tool (Wako USA) equipped with a 1536-slotted pin array. The plate was covered with metal lids with gas-exchange holes.
# 4; Incubate; 24 hours; Incubate at 37C, 5% CO2, 95% RH.
# 5; Dispense; 1 uL; Dispense Gly-Phe-7-amino-4-trifluoromethylcoumarin (GF-AFC, prepared at 125 uM in PBS) was added. The plate was covered with metal lids with gas-exchange holes.
# 6; Incubate; 30 min; Incubate at 37C, 5% CO2.
# 7; Detector; Fluorescence; Measure fluorescence with ViewLux microplate reader (PerkinElmer) equipped with 405/10 excitation and 540/25 emission filters.
# 8; Dispense; 3 uL; Dispense ONE-Glo ([…]) lucifase detection reagent was added to each well. Plates were covered with metal lids with gas-exchange holes.
# 9; Incubate; 15 min; Incubate at room temperature.
# 10; Detector; Luminescence; Measure luminescence with ViewLux microplate reader (PerkinElmer) equipped with clear filters.
# NOTES (numbers refer to sequence above)
# 1; HEK-293-SNCA-luc were cultured and suspended in phenol-red free DMEM (4.5 g/L glucose, 25 mM HEPES, cat #21063 (Thermo)).
# 3; Compounds were added to the assay plate in an 11-point intra plate dose response, 1:3 titration in DMSO with a final concentration range of […]. Vehicle-only plates, with DMSO being pin-transferred to every well, were inserted at the beginning of screening runs to confirm expected assay performance. […]
# 10; Signals were analyzed, and dose-response curves were fit using the Hill equation. […]
# Potency is read from the fitted curve at half-maximal effect.
SMILES,Potency,"activity change, negative = inhibition"
CCOC(=O)[C@H]1CN(C(=O)NC2CCCC2)[C@]2(C)C(=O)Nc3ccccc3[C@H]12,,18.1% [at 25.6 µM]
CC(=Cc1csc(C)n1)[C@@H]1C[C@H]2O[C@]2(C)CCC[C@H](C)[C@@H](O)[C@@H](C)C(=O)C(C)(C)[C@@H](O)CC(=O)O1,,-26.4%
Cc1nc(-c2ccc(C(F)(F)F)cc2)cc([C@H]2CN3CC[C@H]2C[C@@H]3CNC(=O)C2CCC2)n1,,-32.3%
CN(Cc1ccccc1)C[C@H]1CN2CC[C@H]1C[C@@H]2CNC(=O)Nc1ccsc1,,-2.49% [at 87.6 µM]
CC[C@H]1C=CC=CC[C@@H](C)[C@H](O)[C@@](C)(O)C(=O)[C@@H](C)[C@H](O)[C@@H](C)C(=O)[C@@H](C)[C@H](O)[C@@H](C)C=CC(=O)O[C@@H]2[C@@H](C)[C@H](CC1)O[C@]1(CC[C@H](C)[C@H](C[C@@H](C)O)O1)[C@H]2C,1710 nM (active),
